In all, about 16,000 compounds went through this assay and about 5,100 (32%) were called active. Another 25% or so got no clear call; they are omitted. The call rests on the fitted dose curve; in most records, active means well fitted curve in the direction sought with a large enough effect; inconclusive means small, poorly fitted or top-dose-only effect, or effect the other way; inactive means no such curve, though single readings can be large or run the other way. The list shows a part of the results.
biological target: Cytochrome P450 3A4 (Homo sapiens) (UniProt P08684); experiment: Cytochrome panel assay with activity outcomes; conditions: recombinant CYP, pro-luciferin dealkylation, luminescence, p450-cyp3a4; series mostly up to 57.1 µM; activity, negative = inhibition: at the top concentration
On the % scale 0 is the no-effect control and ±100 the full control effect.

Chain of Cytochrome P450 3A4 (Homo sapiens) (P08684 whole entry, looked up): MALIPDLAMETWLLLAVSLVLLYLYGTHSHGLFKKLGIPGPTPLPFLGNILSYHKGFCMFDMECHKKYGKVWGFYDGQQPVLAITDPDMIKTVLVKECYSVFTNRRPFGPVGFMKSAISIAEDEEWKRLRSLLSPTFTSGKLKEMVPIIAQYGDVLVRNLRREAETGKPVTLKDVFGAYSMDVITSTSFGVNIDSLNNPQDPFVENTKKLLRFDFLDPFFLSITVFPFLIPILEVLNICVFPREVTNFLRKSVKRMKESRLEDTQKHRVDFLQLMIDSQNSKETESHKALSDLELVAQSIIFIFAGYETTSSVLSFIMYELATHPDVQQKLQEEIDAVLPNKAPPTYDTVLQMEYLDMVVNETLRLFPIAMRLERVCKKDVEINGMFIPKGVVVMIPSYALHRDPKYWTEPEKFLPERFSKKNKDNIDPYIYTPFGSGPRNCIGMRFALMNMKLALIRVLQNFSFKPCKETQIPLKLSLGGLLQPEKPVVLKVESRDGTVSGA

AC50, active:
CN(CCc1ccccn1)Cc1ccc(Cl)cc1Cl 7.94 µM
COC(=O)[C@@]1(Cc2ccc(F)cc2)[C@H]2c3cc(C(=O)N(C)C)n(Cc4ccc(C)c(F)c4F)c3C[C@H]2CN1C(=O)c1ccccc1 0.794 µM
Cc1ccc(S(=O)(=O)Nc2cc(=O)[nH]c3c2CCC3)cc1 3.16 µM
COC(=O)C1=C(NC(=O)c2cccs2)CCS1 15.8 µM
O=c1cnc2cnc(N3CCNCC3)nc2n1Cc1ccc(F)cc1 7.94 µM
Cc1nc2c(C(=O)NCc3ccc4c(c3)OCO4)c[nH]n2c(=O)c1Cc1ccccc1F 2.24 µM
Cc1nc(SC(C(=O)c2ccccc2)c2ccccc2)n[nH]1 (configuration not stated) 7.08 µM
COc1cc2c(cc1OC)C(C(=O)Nc1ccc3c(c1)OCCO3)C(c1cccnc1)N(C)C2=O (configuration not stated) 28.2 µM
Cc1ccccc1-c1nc(CS(=O)CC(=O)NCCCN(C)c2ccccc2)c(C)o1 (configuration not stated) 3.98 µM
O=C(NC1CCCCC1)C(Cc1ccccc1)N1C(=O)C2C3CCC(C3)C2C1=O (configuration not stated) 8.91 µM
Cc1cc2cc3c(C)cc(=O)oc3c(C)c2o1 3.98 µM
Cc1cccc(CNc2cc(-c3cccc(NS(C)(=O)=O)c3)ncn2)c1 2 µM
CN(C)c1ccc(-c2cncnc2-n2ccnc2)cc1 2.51 µM
N#Cc1cccc(-c2cncnc2-n2ccnc2)c1 2.51 µM
CCn1c(=O)cc(SCC(=O)N2CCN(C(=O)c3ccco3)CC2)c2ccccc21 7.08 µM
Cc1noc(C)c1-c1cncnc1N(C)Cc1ccco1 3.16 µM
COc1ccc(N(CC(=O)Nc2cccc(C)c2)S(=O)(=O)c2c(C)n[nH]c2C)cc1 3.16 µM
COc1ccc(C(=O)NCS(=O)(=O)c2ccc(C)cc2)cc1 14.1 µM
Cn1c(=O)c2nc(-c3ccccc3)oc2c2ccccc21 12.6 µM
COc1ccc(C(=O)Nc2nc3c(s2)Cc2cc(OC)ccc2-3)cc1 11.2 µM
C[C@H]1C2=C3C(CC[C@H]4C(OCc5ccc(F)cc5C(F)(F)F)OC[C@](C)([C@@H]34)N(C(=O)OC(C)(C)C)C2)C2COC(=O)OCC21 (some centres not stated) 20 µM
COc1cccc(/C=N/NC(=O)c2cccc([N+](=O)[O-])c2)c1OS(=O)(=O)c1ccc(C)cc1 1.12 µM

activity, negative = inhibition, inactive:
Cc1ccc(S(=O)(=O)N2CCN(S(C)(=O)=O)C2)cc1 -0.447% [at 11.4 µM]
CCC1NC(=S)N(C2CCCCC2)C1=O (configuration not stated) -22.3%
Cc1c(NC(C)C)c(=O)n(-c2ccccc2)n1C -9.46% [at 25.6 µM]
C=CCOc1ccc(CNC(C)(C)CO)cc1OCC 2.18%
Cc1c(Br)c([N+](=O)[O-])nn1CC(=O)NCc1cccs1 -4.17% [at 2.29 µM]
COc1ccc(-n2nnnc2-c2cn(C)nc2C(F)(F)F)cc1 27.5%
COC(=O)c1ccc(N2CCN(CC(=O)c3ccc(-c4ccccc4)cc3)CC2)c([N+](=O)[O-])c1 15.7% [at 2.29 µM]
O=C(C[n+]1cccc(NC(=O)c2ccccc2)c1)c1ccc(NC(=O)c2ccccc2)cc1 9.66% [at 2.29 µM]
O=C(O)CC1(CC(=O)O)Nc2ccccc2SC1=O -8.21% [at 11.4 µM]
Cc1cc(C(=O)NCc2ccccc2)no1 -13.3%
CCOC(=O)C[C@@H](C(=O)OCC)[C@@H]1CCCCC1=O -10.4% [at 11.4 µM]
O=C(c1ccc2nc3ccc(Cl)cc3c(=O)n2c1)N1CCOCC1 2.72%
O=C1C[C@H](c2ccccc2)[C@@H](c2ccc(Br)cc2)O1 1.97% [at 11.4 µM]
O=C(Cn1cnc([N+](=O)[O-])c1)NCc1ccc(F)cc1 7.55%
COc1ccc2[nH]cc(C=O)c2c1 -9.85%
C[C@@H]1CCCC(CC(=O)O)(CC(=O)O)C1 -9.8% [at 11.4 µM]
COc1cccc(C2=CC(c3ccccc3)n3nnnc3N2)c1 (configuration not stated) -0.453%
COc1cccc(C(c2c(C)[nH]n(-c3ccccc3)c2=O)c2c(C)[nH]n(-c3ccccc3)c2=O)c1O 2.06%
Cc1c(NC(=O)C(Sc2ccccc2)c2ccccc2)cccc1[N+](=O)[O-] (configuration not stated) -28.3% [at 2.29 µM]
CCCC[C@@H]1C[C@H]1C(NC(=O)c1ccc(-c2ccccc2)cc1)c1ccc(-c2ccccc2)cc1 (some centres not stated) -9.94%
O=C(O)[C@@H]1[C@@H](C(=O)Nc2ccccc2)[C@@H]2C=C[C@@H]1O2 -5.39% [at 11.4 µM]
S=c1nc[nH]c2c1ncn2Cc1ccco1 -14.9% [at 11.4 µM]
CC(C)Oc1ccc2ccccc2c1C=O 6.45% [at 2.29 µM]
C[C@H](CN(C)C)C(=O)c1ccccc1C(=O)O -12.4% [at 11.4 µM]
COC(=O)N1CCC[C@@]2(CCN(C(c3ccccc3)c3ccccc3)C2)C1 -29.5%
